Results on 60 compounds are retold here after PubChem BioAssay AID1441 (NMMLSC, 2008).

Each structure is given as a SMILES string. Out of some 220,000 compounds screened, about 830 (0.38%) were called active. The list comes from a sample in which actives are over-represented; it also holds similar structures and randomly drawn compounds. Unmarked numbers belong to inactive results. No rule for the calls is given here.

The target of this assay is Regulator of G-protein signaling 16 (Homo sapiens) + Guanine nucleotide-binding protein G(o) subunit alpha (Homo sapiens) (UniProt O15492+P09471). The assay is described as follows: RGS16-Galphao interaction inhibitors and enhancers – biochemical, human proteins, multiplexed bead flow cytometry, primary screen (AID 1441).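 Also: Galphao activated by GDP with aluminum fluoride before binding.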 To be noted: bead-based flow cytometry RGS16-Galphao binding, fluorescence; at 10 µM; actives lie on both sides.
Regulator of G-protein signaling 16 (Homo sapiens) + Guanine nucleotide-binding protein G(o) subunit alpha (Homo sapiens), sequence (O15492 whole entry, looked up): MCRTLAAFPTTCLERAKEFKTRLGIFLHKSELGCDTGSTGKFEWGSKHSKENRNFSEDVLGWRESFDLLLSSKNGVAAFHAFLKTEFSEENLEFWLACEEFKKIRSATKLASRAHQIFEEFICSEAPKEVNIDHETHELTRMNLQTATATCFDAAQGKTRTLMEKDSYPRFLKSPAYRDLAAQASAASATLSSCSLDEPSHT
Regulator of G-protein signaling 16 (Homo sapiens) + Guanine nucleotide-binding protein G(o) subunit alpha (Homo sapiens), sequence (P09471 whole entry, looked up): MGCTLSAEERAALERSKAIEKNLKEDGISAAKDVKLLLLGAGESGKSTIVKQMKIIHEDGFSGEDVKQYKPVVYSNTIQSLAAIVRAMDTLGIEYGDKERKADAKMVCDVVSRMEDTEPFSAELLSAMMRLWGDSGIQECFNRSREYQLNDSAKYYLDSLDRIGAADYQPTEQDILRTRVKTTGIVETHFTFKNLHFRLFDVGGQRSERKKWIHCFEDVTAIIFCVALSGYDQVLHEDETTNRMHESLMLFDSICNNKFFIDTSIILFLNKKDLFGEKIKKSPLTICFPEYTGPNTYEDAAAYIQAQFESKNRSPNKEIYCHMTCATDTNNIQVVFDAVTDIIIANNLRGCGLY
With `O=C(NCc1ccc(F)cc1)C1CCC(CNc2c(N3CCOCC3)c(=O)c2=O)CC1` (stereo not given), the binding response (% of control) is 3.97% (active).

Turning to `C=CCn1c(Cn2nnc3ccccc32)nnc1SCC(=O)N/N=C/c1cc(Br)cc(OC)c1O`, the binding response (% of control) is -35.2% (active).

`O=C(COC(=O)c1ccncc1)c1ccccc1`: the binding response (% of control) is 104%.

For the compound `Cn1nc(C(C)(C)C)c([N+](=O)[O-])c1C(N)=O`, the binding response (% of control) is 98.6%.

For the compound `O=C(CN1CCN(c2ccc(Cl)cc2)CC1)N1CCCC1`, the binding response (% of control) was 101%.

Turning to `NC(=O)CSc1c[nH]c2ccccc12`, the binding response (% of control) is 19.6% (active).

`Cc1ccccc1NC(=S)N(CCCN1CCOCC1)Cc1cccs1`: the binding response (% of control) is 181% [activator] (active).

Turning to `Cn1c(=O)c2c(n(Cc3ccccc3)c1=O)NC(=O)C2CC(=O)N1CCc2ccccc2C1` (stereo not given), the binding response (% of control) was -1.02% (active).

For `COC(=O)c1c(C)[nH]c(C)c1-c1ccc([N+](=O)[O-])cc1`, the binding response (% of control) is 85.3%.

In the case of `Cc1ccc(NC(=O)NCC(c2cccnc2)N2CCOCC2)cc1` (stereo not given), the binding response (% of control) was 105%.

For `COc1cc2[nH]c(=S)n(Cc3ccc(F)cc3)c(=O)c2cc1OC`, the binding response (% of control) was 76.9%.

Take `COc1cc(C2/C(=C(\O)c3ccc4c(c3)CC(C)O4)C(=O)C(=O)N2Cc2ccco2)ccc1O` (stereo not given): the binding response (% of control) is -10.7% (active).

With `CCN(CC)CCn1c(N)c(S(=O)(=O)c2ccccc2)c2nc3ccccc3nc21`, the binding response (% of control) is 104%.

Turning to `Cc1ccc(C)c(OCC(=O)N2CCN(C(=O)c3ccco3)CC2)c1`, the binding response (% of control) was 24.4% (active).

Take `COc1ccc(Cl)cc1C(=O)NNC(=O)c1nc2nc(C)cc(C)n2n1`: the binding response (% of control) is 95.3%.

Turning to `O=C(CCNc1n[nH]c(=O)[nH]c1=O)N/N=C\c1ccc(Br)cc1`, the binding response (% of control) is 100%.

With `O=C(OCc1ccc(Br)cc1)c1cccc(-c2nnc(-c3ccccc3)o2)c1`, the binding response (% of control) is 102%.

On to `O=C(COC(=O)/C=C/c1ccc2c(c1)OCO2)NC1CCS(=O)(=O)C1` (stereo not given), for which the binding response (% of control) is 98.5%.

Take `Cc1ccc(-n2c(SCC(=O)Nc3ccc4c(c3)OCO4)nnc2-c2ccccn2)cc1`: the binding response (% of control) was 96.8%.

With `O=C(O)C#Cc1cccc2ccccc12`, the binding response (% of control) is 103%.

With `O=C(NCCc1c[nH]c2ccc(Cl)cc12)c1ccc([N+](=O)[O-])cc1`, the binding response (% of control) is 112%.

In the case of `CC(=O)Nc1ccc(/C=N/Nc2ccc(C(=O)c3c(C)cc4ccccn34)cc2[N+](=O)[O-])cc1`, the binding response (% of control) is 89.3%.

`CC(C)n1c(=O)[nH]c2cc(C(=O)Nc3ccccc3)ccc21`: the binding response (% of control) was 107%.

As for `O=C(O)c1ccccc1C(=O)Nc1ccccc1[N+](=O)[O-]`, the binding response (% of control) is 96.6%.

As to `O=C(Nc1nc2c(F)cc(F)cc2s1)C1COc2ccccc2O1` (stereo not given), the binding response (% of control) is 99.5%.

With `Cc1ccsc1C1C(C#N)=C(N)OC2=C1C(=O)CC(C)(C)C2` (stereo not given), the binding response (% of control) is 118%.

On to `CCCNC(=O)c1c(Cl)cnn1-c1ccc(C)cc1`, for which the binding response (% of control) is 99.5%.

With `CC1CCN(Cc2nc(-c3ccc(Cl)cc3)no2)CC1`, the binding response (% of control) was 108%.

`O=S(=O)(c1ccccc1)N(CC(O)CN1CCCCC1)c1ccccc1` (stereo not given): the binding response (% of control) was 96.4%.

Turning to `Oc1ccc2ccccc2c1N=Nc1nccs1`, the binding response (% of control) is 99.9%.

As to `O=C(Cn1cnc2cc([N+](=O)[O-])ccc2c1=O)NC(=O)NCc1ccccc1`, the binding response (% of control) is 112%.

In the case of `Cc1ccc(-n2c(SCC(=O)Nc3ncc(Cl)cc3Cl)nc3ccccc32)cc1`, the binding response (% of control) was 13.7% (active).

On to `COc1ccc2[nH]c(C(=O)Nc3ccccc3Cl)cc2c1`, for which the binding response (% of control) is 97.5%.

`COc1ccc(CC(=O)Nc2ccc(C(=O)NC(C)(C)C)cc2)cc1`: the binding response (% of control) is 99.7%.

With `O=C(Cc1c[nH]c2ccccc12)OCCOC(=O)Cc1c[nH]c2ccccc12`, the binding response (% of control) is 97.3%.

In the case of `Nc1c(N(CCO)C(=O)C2CCCCC2)c(=O)[nH]c(=O)n1Cc1ccccc1`, the binding response (% of control) is 86.5%.

Regarding `Cc1cc(C)cc(N(CC(=O)Nc2c(C)n(C)n(-c3ccccc3)c2=O)S(C)(=O)=O)c1`, the binding response (% of control) was -28.4% (active).

Regarding `COc1ccc(/C(O)=C2\C(=O)C(=O)N(Cc3ccco3)C2c2ccc(OC)cc2OC)cc1` (stereo not given), the binding response (% of control) was 97.2%.

As to `COc1ccc(CNC(=O)C2CCC(CNc3c(N4CCOCC4)c(=O)c3=O)CC2)cc1` (stereo not given), the binding response (% of control) is 104%.

As to `CC(C)(C)NC(=O)COC(=O)c1cc(Cl)ccc1[N+](=O)[O-]`, the binding response (% of control) is 100%.

On to `COc1ccc(C2CC(c3ccccc3)Nc3ncnn32)cc1` (stereo not given), for which the binding response (% of control) was 103%.

On to `CC(=O)NCCn1c(SCC(=O)Nc2ccc(C)cc2)nc2ccccc2c1=O`, for which the binding response (% of control) was 197%.

As for `N#Cc1c(N2CCCCC2)nc(N)c2c(N)nc(SCC(=O)O)cc12`, the binding response (% of control) was 114%.

On to `Cc1noc(C)c1S(=O)(=O)Nc1cc(C(F)(F)F)ccc1N1CCOCC1`, for which the binding response (% of control) was 98%.

In the case of `COC(=O)c1ccccc1OCC(=O)N1CCN(c2ccc(Cl)cc2)CC1`, the binding response (% of control) was 461% [activator] (active).

On to `CC(C)=C1SC(N2CCN(c3ccc(C)c(Cl)c3)CC2)=NC1=O`, for which the binding response (% of control) was 99.9%.

As to `CC(C)(CNC(=O)c1ccc(Cl)c(S(=O)(=O)N2CCc3ccccc3C2)c1)N1CCOCC1`, the binding response (% of control) was 96.9%.

For the compound `O=S(=O)(NN=C1CCCCCCC1)c1ccc(Br)cc1`, the binding response (% of control) was 106%.

For the compound `O=C(NCCc1ccccc1)/C(=C\c1ccc([N+](=O)[O-])cc1)NC(=O)c1ccccc1`, the binding response (% of control) is 101%.

With `COc1cccc(C(=O)NNC(=O)c2ccccc2Br)c1`, the binding response (% of control) is 105%.

Regarding `CC(C)CC(=O)Nc1cc(C(F)(F)F)ccc1N1CCOCC1`, the binding response (% of control) was 101%.

With `O=C(CSc1cccc[n+]1[O-])c1ccc(-c2ccccc2)cc1`, the binding response (% of control) was 104%.

`Cc1cccc(C)c1NC(=O)CNC(=O)Cc1ccc(Br)cc1`: the binding response (% of control) is 98.2%.

Consider `CCOc1cc(CNCc2ccccn2)ccc1OCC(=O)NC(C)(C)C`, for which the binding response (% of control) was 103%.

For `N#Cc1ccc(CSc2nnc3ccccn23)cc1`, the binding response (% of control) is 101%.

For the compound `O=C(Nc1ccccc1)c1cc2ccccc2[nH]1`, the binding response (% of control) was 13.8% (active).

As for `CCN1CCN(C(=O)/C=C\C(=O)O)CC1`, the binding response (% of control) is 101%.

For the compound `O=C(Nc1ccc2cn[nH]c2c1)c1ccc(S(=O)(=O)N2CCOCC2)cc1`, the binding response (% of control) was 92.3%.

As for `Cc1ccc(Cl)cc1NC(=S)N(CCN(C)C)Cc1cccs1`, the binding response (% of control) was 99.5%.

`O=C(OCC(=O)N1CCN(C(=O)c2ccco2)CC1)c1ccccc1Cc1ccccc1`: the binding response (% of control) is 82.8%.
